The text below walks through data of PubChem BioAssay.

Assay [1] has as its system PRMT1 (protein arginine N-methyltransferase 1). As to the kind of experiment: PRMT1 binders on small-molecule microarrays, primary screen, biochemical, small-molecule microarray, 635 nm fluorescence (AID 1088).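 Note: binding of Prmt1 protein to compounds spotted on small-molecule microarray slides.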 To be noted: small-molecule microarray binding, higher = more signal.
A short description of assay [2]: yeast growth modulation, basal conditions, primary screen, YJM789 clinical isolate, OD600, 24 h (AID 1089).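 Note: growth of clinical yeast isolate S. cerevisiae YJM 789 seeded 1000 cells per well; test concentration not given here.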 To be noted: S. cerevisiae YJM789 growth, higher = more signal, called active from +8 up or from −8 down.
Assay [3] in a line: fission yeast growth modulation, primary screen, strain 972, OD600, 24 h, no modulator (AID 1090).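 Note: basal condition with compound alone and no growth modifier present; test concentration not given here.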 The note with it: S. pombe 972 growth, higher = more signal, called active from +8 up or from −8 down.
Assay [4] is described as follows: S. cerevisiae growth modulation with rapamycin, primary screen, strain BY4716, OD600, 96 h (AID 1091). Note: test concentration not given here. To be noted: higher = more signal, called active from +8 up or from −8 down.
Assay [5] addresses Torsin-1A-interacting protein 2 (Homo sapiens) (UniProt Q8NFQ8). The assay is described as follows: LULL1 binders on small-molecule microarray, primary screen, cell lysate, human LULL1 lysate, 635/667 nm fluorescence (AID 1092).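 Note: probe is lysate of COS7 cells overexpressing human LULL1; score merges per-feature 667 nm fluorescence with signal-to-noise.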 To be noted: hLULL1 lysate binding, 635 nm fluorescence, higher = more signal.
Assay [6] in a line: E. coli growth modulation, two-sided OD650, primary screen, E. coli filamentation project, strain DRC41, 24 h (AID 1093).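 Note: MC1000 strain lacking acrAB efflux and sulA so SOS filamentation is blocked; test concentration not given here.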 To be noted: OD650, 24 h, higher = more signal, called active from +8 up or from −8 down.
The nature of assay [7]: small-molecule microarray binders of probe aLefty2, primary screen, biochemical, biotinylated probe, 635/667 nm fluorescence (AID 1094).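 Note: score merges spot fluorescence near 667 nm with spot signal-to-noise ratio.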 The note with it: higher = more signal.
In assay [8] the test system is Noggin (protein binding on small-molecule microarray). The assay is described as follows: Noggin binders on small-molecule microarray, primary screen, biochemical, 635/667 nm fluorescence (AID 1095).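 Note: score merges 667 nm feature fluorescence with signal to noise over triplicate slides.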 The note with it: 635 nm fluorescence, higher = more signal.
Assay [9] deals with Neurogenic locus notch homolog protein 3 (Homo sapiens) (UniProt Q9UM47). As to the kind of experiment: NOTCH3 binders on small-molecule microarray, primary screen, biochemical, 635/667 nm fluorescence (AID 1096). To be noted: NOTCH3 binding, 635 nm fluorescence, higher = more signal.
Sequence of Neurogenic locus notch homolog protein 3 (Homo sapiens) (Q9UM47 whole entry, looked up): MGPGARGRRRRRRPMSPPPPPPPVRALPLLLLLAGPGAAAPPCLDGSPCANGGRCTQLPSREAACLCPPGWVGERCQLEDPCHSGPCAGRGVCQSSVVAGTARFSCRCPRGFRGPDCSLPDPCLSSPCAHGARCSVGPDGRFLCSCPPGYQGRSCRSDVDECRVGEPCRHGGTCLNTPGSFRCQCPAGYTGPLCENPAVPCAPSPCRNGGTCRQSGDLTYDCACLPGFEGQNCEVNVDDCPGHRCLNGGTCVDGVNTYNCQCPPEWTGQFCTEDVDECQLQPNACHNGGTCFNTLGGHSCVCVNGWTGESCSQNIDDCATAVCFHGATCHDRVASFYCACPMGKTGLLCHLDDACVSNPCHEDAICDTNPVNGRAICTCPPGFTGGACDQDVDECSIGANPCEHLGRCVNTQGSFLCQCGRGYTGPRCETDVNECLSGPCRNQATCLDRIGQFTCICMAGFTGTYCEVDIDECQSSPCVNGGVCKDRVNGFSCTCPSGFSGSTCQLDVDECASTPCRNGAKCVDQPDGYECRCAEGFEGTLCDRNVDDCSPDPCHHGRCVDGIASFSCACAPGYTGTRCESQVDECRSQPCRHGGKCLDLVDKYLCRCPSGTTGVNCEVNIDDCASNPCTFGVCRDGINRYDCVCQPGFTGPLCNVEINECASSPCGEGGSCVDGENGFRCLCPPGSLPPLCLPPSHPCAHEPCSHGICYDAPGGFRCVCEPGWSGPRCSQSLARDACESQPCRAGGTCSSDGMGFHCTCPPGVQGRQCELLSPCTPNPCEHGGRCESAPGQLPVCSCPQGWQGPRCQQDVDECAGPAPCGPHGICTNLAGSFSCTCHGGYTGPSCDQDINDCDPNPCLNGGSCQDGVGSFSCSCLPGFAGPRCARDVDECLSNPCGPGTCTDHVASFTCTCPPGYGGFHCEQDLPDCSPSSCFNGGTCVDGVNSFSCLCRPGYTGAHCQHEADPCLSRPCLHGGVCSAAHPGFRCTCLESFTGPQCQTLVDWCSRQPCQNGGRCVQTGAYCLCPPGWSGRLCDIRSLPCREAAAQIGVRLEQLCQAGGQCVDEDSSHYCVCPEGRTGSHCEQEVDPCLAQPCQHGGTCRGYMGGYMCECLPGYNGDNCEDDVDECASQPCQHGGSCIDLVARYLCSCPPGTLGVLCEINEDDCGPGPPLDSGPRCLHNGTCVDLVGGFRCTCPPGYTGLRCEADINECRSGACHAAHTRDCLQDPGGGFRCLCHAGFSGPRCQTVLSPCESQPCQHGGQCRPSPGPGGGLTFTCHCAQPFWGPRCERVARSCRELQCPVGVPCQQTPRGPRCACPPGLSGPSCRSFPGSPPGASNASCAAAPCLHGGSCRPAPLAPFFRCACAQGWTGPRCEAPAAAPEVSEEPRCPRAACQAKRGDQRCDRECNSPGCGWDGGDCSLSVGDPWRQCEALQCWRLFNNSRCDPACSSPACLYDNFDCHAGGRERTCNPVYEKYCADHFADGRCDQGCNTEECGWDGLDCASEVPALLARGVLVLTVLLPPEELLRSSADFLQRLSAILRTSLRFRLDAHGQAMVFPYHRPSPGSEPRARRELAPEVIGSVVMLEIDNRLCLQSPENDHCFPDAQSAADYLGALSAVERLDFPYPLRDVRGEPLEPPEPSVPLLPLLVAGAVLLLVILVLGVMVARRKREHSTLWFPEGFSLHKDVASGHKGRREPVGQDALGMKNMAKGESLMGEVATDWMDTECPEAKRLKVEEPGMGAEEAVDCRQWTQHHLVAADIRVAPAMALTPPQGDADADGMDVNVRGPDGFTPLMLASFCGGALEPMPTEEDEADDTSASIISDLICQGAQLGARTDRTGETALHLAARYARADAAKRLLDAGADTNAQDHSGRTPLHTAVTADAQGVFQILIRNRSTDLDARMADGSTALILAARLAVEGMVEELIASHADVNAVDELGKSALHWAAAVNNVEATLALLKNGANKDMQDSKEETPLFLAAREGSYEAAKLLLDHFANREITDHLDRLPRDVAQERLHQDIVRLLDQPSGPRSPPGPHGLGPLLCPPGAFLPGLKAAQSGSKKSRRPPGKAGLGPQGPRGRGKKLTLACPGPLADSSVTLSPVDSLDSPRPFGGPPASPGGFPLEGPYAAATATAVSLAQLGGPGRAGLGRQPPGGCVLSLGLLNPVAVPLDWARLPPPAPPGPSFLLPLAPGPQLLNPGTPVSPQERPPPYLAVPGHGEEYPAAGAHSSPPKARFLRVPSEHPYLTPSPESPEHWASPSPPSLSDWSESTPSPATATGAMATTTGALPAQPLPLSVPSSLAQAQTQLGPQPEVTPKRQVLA
Assay [10] is described as follows: small-molecule microarray binders of probe aEGFR, primary screen, biochemical, biotinylated probe, 635/667 nm fluorescence (AID 1097).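 Note: probe is a biotinylated anti-EGFR antibody binding compounds printed on slides; score combines fluorescence near 667 nm and signal to noise of each spot.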 The note with it: higher = more signal.

The structures appear in SMILES notation. The source made the active and inactive calls.

Sequence of Torsin-1A-interacting protein 2 (Homo sapiens) (Q8NFQ8 whole entry, looked up): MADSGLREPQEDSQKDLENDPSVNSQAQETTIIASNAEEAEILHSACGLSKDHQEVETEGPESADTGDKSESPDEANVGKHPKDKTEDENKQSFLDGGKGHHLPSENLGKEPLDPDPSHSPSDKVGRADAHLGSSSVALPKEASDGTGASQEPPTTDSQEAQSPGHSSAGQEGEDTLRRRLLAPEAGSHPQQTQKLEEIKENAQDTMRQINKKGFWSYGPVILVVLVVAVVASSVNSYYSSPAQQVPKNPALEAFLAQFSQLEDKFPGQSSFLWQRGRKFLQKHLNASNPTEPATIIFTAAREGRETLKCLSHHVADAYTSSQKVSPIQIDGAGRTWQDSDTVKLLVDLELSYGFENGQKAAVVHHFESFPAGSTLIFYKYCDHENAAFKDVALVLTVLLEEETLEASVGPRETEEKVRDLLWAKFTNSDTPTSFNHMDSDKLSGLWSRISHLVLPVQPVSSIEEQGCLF

`CCCCC(=C=CC[C@H](O)c1ccc(OCCO)cc1)C[C@H](O)c1cc(Cl)cc(Cl)c1O`: the composite z-score in assay [1] is 1.18; in assay [5] it was 1.54; in [7] it was -0.192; in assay [8] it was 0.563; in assay [9], 0.62; in assay [10] it was -0.183. For the same compound, the z-score in [2] is 0.294 (inactive); in assay [3], -3.5 (inactive); in assay [4], -0.15 (inactive); in assay [6], 0.0374 (inactive).

For the compound `COc1ccc(C(O)C2C=CC3C(=O)N(c4ccccc4)C(=O)C3N2Nc2ccc(C(C)C)cc2)c2ccccc12` (stereo not given), the composite z-score is 1.56 in assay [1]; 3.61 in [5]; 0.204 in assay [7]; 0.0754 in assay [8]; 1.07 in [9]; -0.0019 in assay [10]. Further, the z-score in assay [2] is 0.254 (inactive); in assay [3], 0.227 (inactive); in assay [4] it was -0.519 (inactive); in [6] it was -1.08 (inactive).

With `O=C1N[C@@H](Cc2ccccc2)C(=O)N2[C@@H]1C[C@@H](C(=O)O)[C@H]2c1ccc(O)cc1`, the composite z-score in assay [1] was 1.19; in [5] it was 2.41; in assay [7], 0.391; in [8], 1.5; in assay [9], 1.11; in assay [10] it was 0.335. Also, the z-score in assay [2] was -0.0447 (inactive); in [3], -0.701 (inactive); in [4] it was -0.54 (inactive); in assay [6] it was 1.54 (inactive).

Turning to `CO[C@H]1O[C@H](CO)[C@@H](OC(=O)Nc2cccc(F)c2)[C@H](OC(=O)Nc2ccccc2-c2ccccc2)[C@H]1OC(=O)Nc1ccccc1-c1ccccc1`, the composite z-score in assay [1] is 1.54; in assay [5], 3.08; in [7] it was 0.0361; in assay [8], 0.928; in [9] it was 1.06; in assay [10], -0.0225. The z-score in assay [2] is -0.455 (inactive); in assay [3], 2.19 (inactive); in assay [4], 1.39 (inactive); in assay [6], -0.158 (inactive).

Regarding `CCOC(=O)C1=C[C@@H](C(C)(C)C)N(S(=O)(=O)c2ccc(C)cc2)[C@H]1c1ccc(C)cc1`, the composite z-score is 1.54 in assay [1]; 3.25 in assay [5]; 0.273 in assay [7]; 0.552 in [8]; 1.02 in assay [9]; 0.157 in [10]. The z-score is -0.582 (inactive) in assay [2], 0.0598 (inactive) in assay [3], 0.632 (inactive) in assay [4] and -1.38 (inactive) in assay [6].

As for `CO[C@H]1O[C@H](CO)[C@@H](OC(=O)Nc2ccc(C#N)cc2)[C@@H]2OC(=O)[C@H](Cc3cccc(Br)c3)C/C=C/C[C@@H](Cc3cccc(Br)c3)C(=O)O[C@@H]12`, the composite z-score in assay [1] was determined as 1.24; in assay [5], 1.26; in [7], 0.212; in [8], 0.432; in [9], 0.733; in assay [10], 0.11. In addition, the z-score in [2] is 0.471 (inactive); in assay [3], 0.0261 (inactive); in assay [4] it was 27.2 (active); in assay [6] it was 0.27 (inactive).
